In PubChem BioAssay AID588850 (Sanford-Burnham Center for Chemical Genomics, 2011):
Out of some 360,000 compounds screened, about 3,100 (0.86%) were called active.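 Rule for the calls: active = at least 50% inhibition at 5 µM, scaled per plate between neutral and stimulator controls; inactive = the rest.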 Many of the other results were omitted from the sample, so actives are more common in it than they were.

experiment: inhibitors of PAF-induced NF-kB signaling, primary screen, cell-based, GFP fluorescence, uHTS (AID 588850); details: KKLEB NF-kB-GFP reporter, GFP fluorescence overnight, at 5 µM, hits give high values;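 note: PAF is a Pseudomonas aeruginosa culture filtrate used as stimulus; plate controls were PAF-stimulated DMSO wells for no effect and unstimulated DMSO wells for full effect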

SMILES	inhibition
Cc1cccc(C)c1NC(=O)CCS(=O)(=O)c1cccc2nsnc12	-15.6% (inactive)
O=S1(=O)CC(N2CCC(Cc3ccccc3)CC2)CN1Cc1ccccc1 (stereo not drawn)	-8.1% (inactive)
Cc1cccc(C)c1NC(=O)C(Cl)C(=O)c1ccccc1 (stereo not drawn)	-23.4% (inactive)
COc1ccc(-c2ccc(CN3C(CC(C)C)C(=O)N(Cc4cn(CC5CCCCC5)nn4)CCS3(=O)=O)cc2)cc1 (stereo not drawn)	41.4% (inactive)
CC(=O)N1CCC(C(=O)OCc2ccc(Cl)cc2)(c2ccccc2)CC1	-6.8% (inactive)
Cc1cc(-c2n[nH]c(=S)n2/N=C/C(Br)=C/c2ccccc2)n[nH]1	87.5% (active)
CC1(C)CCSC(/C=C/c2ccccc2)=N1	55.9% (active)
COC(=O)C1=C(C)N(C)C(=O)NC1c1ccc([N+](=O)[O-])o1 (stereo not drawn)	1.5% (inactive)
COc1ccccc1N1CCN(C(=O)c2cc(=O)c3cc(C)cc(C)c3o2)CC1	51% (active)
O=C(CCl)N(Cc1cccc([N+](=O)[O-])c1)c1cccc(Cl)c1	90.5% (active)
COc1ccccc1/C=C/C=N/n1c(-c2ccc(Cl)cc2Cl)n[nH]c1=S	1.4% (inactive)
CCCCCC(=O)N1C[C@H](O)[C@@H](n2cc(COC(=O)c3ccccc3)nn2)C[C@@H]1c1ccc(C)cc1	-3.3% (inactive)
CN(C(=O)CCN1C(=O)/C(=C/c2ccccc2F)SC1=S)C1CCS(=O)(=O)C1 (stereo not drawn)	-14.9% (inactive)
COc1ccc(C(CCN(Cc2ccc(OC)c(OC)c2)C(=O)CCl)c2ccccc2)cc1 (stereo not drawn)	82.6% (active)
O=C(NC1(C(F)(F)F)N=C2SCCN2C1=O)c1ccco1 (stereo not drawn)	3.6% (inactive)
COc1ccc(-c2[nH]ncc2CN(C)Cc2cccnc2)c(F)c1	14.6% (inactive)
Cc1cc(NC(=O)CN2C(=O)NC(C)(CCc3ccccc3)C2=O)no1 (stereo not drawn)	-2.5% (inactive)
COc1ccc(C(N)c2csc(NC(=O)Nc3cccc(C(F)(F)F)c3)n2)cc1 (stereo not drawn)	24.7% (inactive)
COC(=O)c1ccc(C(=O)OC)c(NC(=S)N2CCN(c3cc(Cl)ccc3C)CC2)c1	0.4% (inactive)
CNCC(O)c1ccc(O)c(O)c1 (stereo not drawn)	12.4% (inactive)
CC(Oc1ccc2c(-c3ccccc3)cc(=O)oc2c1)C(=O)NC(Cc1c[nH]c2ccccc12)C(=O)O (stereo not drawn)	-11.2% (inactive)
COc1ccc(-c2cn[nH]c2-c2ccc(OC)cc2)cc1	88% (active)

SMILES	inhibition
COc1ccc(CN(C)C(=O)c2cc(-c3ccc(C)cc3C)nc3ccccc23)c(OC)c1OC	67.1% (active)
C=CCn1c(SCC(=O)c2ccc(Br)cc2)nnc1C(C)NC(=O)Cc1ccc(OC)cc1 (stereo not drawn)	-6.2% (inactive)
CN(CCc1ccccn1)S(=O)(=O)c1ccc2c3c(cccc13)C(=O)N2	5.4% (inactive)
CC(C)Cn1cnc2c1c(=O)n(CC(O)c1ccccc1)c(=O)n2CC(C)C (stereo not drawn)	9% (inactive)
O=C(Nc1nnc(S(=O)(=O)N2CCOCC2)s1)c1cccc(Br)c1	13% (inactive)
O=C1CCC(Cc2ccccc2)N1 (stereo not drawn)	11.2% (inactive)
COc1cccc(NC(=O)COC(=O)c2ccc3ccccc3n2)c1	3.6% (inactive)
COC(=O)C1CCN(C(=O)COC(=O)c2cc(S(=O)(=O)N3CCOCC3)ccc2C)CC1	5.9% (inactive)
CCCCC(CC)CNCc1cccn1CCN1CCOCC1 (stereo not drawn)	-18.7% (inactive)
Cc1cc(OC(=O)c2ccccc2)c([N+](=O)[O-])c(=O)[nH]1	4.2% (inactive)
CC1(C(=O)Nc2cccnc2)Cc2c(-c3ccccc3)ccnc2O1 (stereo not drawn)	14.4% (inactive)
COCOCCn1cc(CN2CCS(=O)(=O)N(Cc3ccc(-c4ccc(OC)cc4)cc3)C(CC(C)C)C2=O)nn1 (stereo not drawn)	-5% (inactive)
COc1cc2c3c(c1)/C(=C1/SC(=S)NC1=O)C(=O)N3C(C)(C)C=C2C	50.7% (active)
C[C@H]1Cn2cnc(C(=O)N[C@H](C)c3ccccc3)c2C(=O)N1	-3.8% (inactive)
CC(C)CC1(C(=O)NCc2ccccn2)C=CCN1C(=O)c1ccccc1 (stereo not drawn)	-3.1% (inactive)
Cc1sc2nc(CC(N)=O)[nH]c(=O)c2c1-c1ccccc1	-3.2% (inactive)
COc1ccc(CNC(=O)/C(C#N)=C/c2cccc(OC)c2OC)cc1	59.3% (active)
CCOc1ccc(CCN2C(=S)N([C@@H](CC(C)C)CN3CCC[C@@H]3CN3C(=S)NC[C@@H]3Cc3ccc(O)cc3)C[C@@H]2Cc2ccc(O)cc2)cc1	40.9% (inactive)
O=C(CSc1nnc(-c2ccoc2)o1)N1CCOCC1	-7.3% (inactive)
CCN1C(=O)c2cccc3c(S(=O)(=O)Nc4ccccc4O)ccc1c23	-71.5% (inactive)
Cc1cc(NC(=O)CS(=O)(=O)c2cn(C)c3ccccc23)no1	-0.5% (inactive)
CCOC(=O)C1(C)CCCN(C(=O)c2ccc(N(C)C)cc2)C1 (stereo not drawn)	-1.1% (inactive)

SMILES	inhibition
CC(=O)N1CCN(CC(=O)Nc2ccc(SC(F)F)cc2)CC1	5.2% (inactive)
COc1ccc(NC(=O)c2sc(N3CCOCC3)nc2-c2ccccc2)c(OC)c1	9.3% (inactive)
CCOC(=O)CN1CC23C=CC(O2)C(C(=O)Nc2ccc(F)cc2)C3C1=O (stereo not drawn)	-8.9% (inactive)
O=C(Nc1ccc(C(=O)N2CCOCC2)cc1)Nc1cccc(C(F)(F)F)c1	55.4% (active)
Cc1ccc2c(c1)N(CC(=O)N1CCCc3ccccc31)C(=O)C(C)O2 (stereo not drawn)	7.2% (inactive)
Cc1ccc(NC(=O)Nc2nnc(-c3ccncc3)s2)cc1	68% (active)
COc1cccc(Cn2cc(/C=N/NC(=O)c3cc(O)cc(O)c3)c3ccccc32)c1	1.7% (inactive)
Cc1nn(C(C)C(=O)N2CCOCC2)c(=O)c2nn(-c3ccccc3)c(C)c12 (stereo not drawn)	1.5% (inactive)
Cc1ccsc1C(=O)NC1CCCCC1C (stereo not drawn)	6.2% (inactive)
CC[C@H]1CN2CCc3cc(OC)c(OC)cc3[C@@H]2C[C@@H]1C[C@H]1NCCc2cc(OC)c(OC)cc21	82.5% (active)
CCOC(=O)N1CCN(C(=O)c2nn(-c3ccc(C)cc3)c(=O)c3c2c2ccccc2n3C)CC1	-7.7% (inactive)
Cc1ccc(CC(=O)Nc2cccc(C#N)c2)cc1	-4.9% (inactive)
C=CCn1c(C2CC(=O)N(c3ccc(C)cc3)C2)nc2ccccc21 (stereo not drawn)	-16.5% (inactive)
CC(C)C(C)(C#N)NC(=O)CSc1nc2scc(-c3ccccc3)c2c(=O)[nH]1 (stereo not drawn)	9% (inactive)
CN(C)S(=O)(=O)c1ccc(N2CCCC2)c(C(=O)Nc2ccc(Br)cc2F)c1	21.3% (inactive)
CCN1CCC2(CCN(Cc3cn[nH]c3-c3ccc(OC)c(F)c3)C2)C1 (stereo not drawn)	11% (inactive)
O=C(Nc1ccn(Cc2ccccc2)n1)c1n[nH]c([N+](=O)[O-])c1Cl	-15.6% (inactive)
CCN1CCC(O)(/C=C/c2ccc(C)cc2)C(C(=O)/C=C/c2ccc(C)cc2)C1 (stereo not drawn)	79.8% (active)
Clc1ccc2c(c1)C1=C(C(c3ccncc3)O2)C(c2ccc(Br)cc2)n2ncnc2N1 (stereo not drawn)	52.7% (active)
COc1ccc2cc(-c3[nH]ncc3CNCCn3nc(C)cc3C)ccc2c1	-8.4% (inactive)
CCOC(=O)c1ccc(-c2ccc3ncnc(N(C)Cc4sccc4C)c3c2)o1	32.3% (inactive)
Cc1cc(=O)c2ccc(NC(=O)c3ccccc3)cc2[nH]1	3.1% (inactive)

SMILES	inhibition
NS(=O)(=O)c1ccc(CCNC(=O)CCCn2c(SCC(=O)N3CCCC3)nc3ccsc3c2=O)cc1	-8.6% (inactive)
CCOc1c(Nc2cccc(Cl)c2)c(=O)c1=O	-0.1% (inactive)
COc1ccccc1NS(=O)(=O)c1ccc(C(=O)N2CCN(c3ccccc3O)CC2)cc1	6.4% (inactive)
O=C(c1ccccc1)N1CCN(C(=O)c2cc3nc(-c4ccccc4)cc(C(F)(F)F)n3n2)CC1	-4.4% (inactive)
COc1ccc(OC)c(C2N(c3ccccn3)C(=O)C3CCCN32)c1 (stereo not drawn)	-3.8% (inactive)
O=c1[nH]c2ccccc2n1C1CCN(CCOc2ccccc2)CC1	-0.9% (inactive)
O=C(O)CSCC(=O)Nc1ccc(C(F)(F)F)cc1	-2.9% (inactive)
CC(=O)c1cccc(NC(=O)C2CCN(C(=O)c3ccccc3Cl)CC2)c1	4.3% (inactive)
COc1cc(C2CC(=O)Oc3cc(OC)c(OC)c(OC)c32)cc(OC)c1OC (stereo not drawn)	-6.8% (inactive)
Cc1ccc(C2=CSC3=NS(=O)(=O)CCN23)cc1C	6.1% (inactive)
CCOC(=O)N1CCN(S(=O)(=O)c2ccc3c(c2)C(C)C(=O)N3)CC1 (stereo not drawn)	-4% (inactive)
COc1ccc(Br)cc1CN1CCN(C(=O)c2cccc(OC)c2OC)CC1	18.7% (inactive)
Cc1c(C)c2ccc(OCC(=O)N3CCN(c4cccc(Cl)c4)CC3)cc2oc1=O	63.5% (active)
CCCCCCCCc1c(O)nc(-n2[nH]c(C)c(CCO)c2=O)[nH]c1=O	12.1% (inactive)
COc1ccc(/C=C/C(=O)NC(=S)NN2CCCCC2c2cccnc2)cc1 (stereo not drawn)	-13% (inactive)
COc1ccc(-c2ccc(CN3C(CC(C)C)C(=O)N(Cc4cn(CC5CCCCC5)nn4)CCS3(=O)=O)cc2)cn1 (stereo not drawn)	66.1% (active)
Cc1cc2c3ccccc3[nH]c(=O)n2n1	-16.8% (inactive)
Cc1cccc(CN2CCC(CNC(=O)Nc3ccc(F)c(Cl)c3)CC2)c1	-7.6% (inactive)
COc1cc(OC)cc(C(=O)N[C@H](C(=O)Nc2nc3ccccc3[nH]2)C(C)C)c1	64.3% (active)
Cc1cccc(NC(=O)Cn2cc(C(=O)c3ccco3)c3ccccc32)c1	-7.8% (inactive)
Cc1cccc(-n2ncc(Cl)c(Cl)c2=O)c1	85.5% (active)
CCCCC(=O)Nc1c2c(nn1-c1ccc([N+](=O)[O-])cc1)CS(=O)(=O)C2	5.8% (inactive)
